Measured values taken from the supplement of paper PMC6555819.

test system: PPARg DBDmut:RXRa IVT, anti-PPARg (DBD mutation: PPARg1 K132A/R137A, NR concentration 270 nM, RXRa partner concentration 90 nM); assay: PBM binding z-score (relative to random genomic background probes); higher = stronger binding; sequences stand for … in GC…GCGATTGACAGCGTAGAATGAAGG
Method in brief: (§1)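 Antibodies against each partner of ligand-free nuclear receptor dimers (one per run) detected binding on custom Agilent 4×180K protein-binding microarrays after 1 h incubation. The double-stranded probes had 34-nt variable regions carrying direct-repeat seeds, single-nucleotide variants, half-site ablations and random human genomic background sequences. Binding z-scores, from regression-normalized fluorescence, use the random background probes as reference.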

Row | Sequence | PBM binding z-score
1 | TCTCGGAGGACACGACAGGTCAGAGCTCGACATC | 0.0844
2 | CCTCGGAGGACTGAAGGTCAGAGCTGTCCGCTTT | -2.59
3 | TCGGACAGGTGAAGGTAACTCAGGTACGCAGTCG | -0.211
4 | CCGTACGGGTCACTCCAGGTTATAGCATCGGAGT | -0.309
5 | TCGAGTAGGTTAGGGGAATTCAGAATGGCGTCGA | 0.128
6 | CGTTACGGGTCACGAGGTTATAGCACGACGAGCG | 1.39
7 | GGAACGAGGACATTCGAGTTGATAGCATGGCGAT | -0.159
8 | CGTCAAAGTTCTACTAAGGTAACGTAAAGCACGC | 0.246
9 | TCATATAGGTAAAGGTGACAGTCGAACGATATGA | 1.74
10 | CTCGAAAGGTCGTGCTCAGGAGAGTATACCAAAC | 0.0921
11 | GGAACGAGGGCATTCGAGTTTATAGCATGGCGAT | -0.439
12 | GATACAGGGTCACGGCCAGAGTACGCGTATTGAT | 1.11
13 | ATATGTAAGTTATCGGGTCATTCAGTTTGCGCAT | 1.57
14 | TCACCAAGGTGAGCTGAGGTCGTTGATCCAACTC | -0.807
15 | GCATATCGGTAATACAAGGTGAAAGTCCGATTGT | 0.308
16 | ACAGACAGGTGATGAAGGTCACTCAGGCTATCAT | 0.688
17 | ACAGACAGGTGCTGAAGGTAACTCAGGCTATCAT | -0.162
18 | CCTTACGGGTCAAGGTTCTAGCACGGGTGGTACG | 0.0121
19 | ACTAGCAGGCAAAGTTTGGGTCACTCAAACAAAG | -0.258
20 | GATACAGGGTCAGCTAGAGGCCAGGGTATGGAAA | 0.352

Row | Sequence | PBM binding z-score
21 | ACTAGCAGGCCAAGTTTGCGTCACTCAAACAAAG | 0.102
22 | GTACCAAGGTGAATAGGTAGTTGATGAGTAGGCG | 0.536
23 | ATCGAAAGGTCGACAAGGTGAGTATACACCGTTT | 1.72
24 | CAGCCTAGGTCAGGGGCAGTATAGGAGGAACGTT | -0.201
25 | CAAGACAGGTGAAAGGTAACTCAGTCTGGTACGC | 0.223
26 | CAAACTAGGTCACAGAGGTCAAAATCCGTGCGTA | 3.39
27 | TATACAGGGTCAAAGGCCAGGGTACGAATGTCGA | 2.34
28 | TCTTGGAGATCAGCAGGTTAAGAAAGCTGGCCAA | -0.469
29 | TGAATGCGGTTATAAGATCAGGGAACGTTGCAAA | 0.512
30 | CCAGACAGGTGAAAGGTATCTCAGTCTGGTACGC | 0.166
31 | CGTCAAAGTTCAACTAAGGCAACGTAAAGCACGC | 0.22
32 | GCTGCTAGGTGAGGTTGGTCAGCTAACGGGTACG | -0.621
33 | CAAACTAGGTCAAGAGGTCAAGGTCCGCTTCCCG | 0.83
34 | ATATGTAGGTTAAGGGACATTCAGGTTGGTTCGC | 1.67
35 | CCGACTGGGGCATAAGGTTACCGTAAGCCAGCCC | -0.802
36 | CGAACTAGGTCAAGGACAGTGACTCTCCGCACGC | 1.83
37 | ACTAGCAGGCCAAGTTTGGGTCAGTCAAACAAAG | -0.643
38 | CCTACTGGGCCATTCCGAGGTCATTGATCATATG | 0.312
39 | CCAGACAGGTGAAAGCTAACTCAGTCTGGTACGC | -0.519
40 | CGTCCAAGGTCAGAGGTCAGTGAAGAGATGACGG | 0.388

test system: PPARg DBDmut IVT, anti-PPARg (DBD mutation: PPARg1 K132A/R137A, NR concentration 270 nM); assay: as above
Method in brief: as §1

Row | Sequence | PBM binding z-score
41 | TCTCGGAGGACACGACAGGTCAGAGCTCGACATC | -0.496
42 | CCTCGGAGGACTGAAGGTCAGAGCTGTCCGCTTT | -3.05
43 | TCGGACAGGTGAAGGTAACTCAGGTACGCAGTCG | -0.574
44 | CCGTACGGGTCACTCCAGGTTATAGCATCGGAGT | -1.04
45 | TCGAGTAGGTTAGGGGAATTCAGAATGGCGTCGA | -0.466
46 | CGTTACGGGTCACGAGGTTATAGCACGACGAGCG | 0.539
47 | GGAACGAGGACATTCGAGTTGATAGCATGGCGAT | -0.578
48 | CGTCAAAGTTCTACTAAGGTAACGTAAAGCACGC | 0.834
49 | TCATATAGGTAAAGGTGACAGTCGAACGATATGA | 1.19
50 | CTCGAAAGGTCGTGCTCAGGAGAGTATACCAAAC | 0.34
51 | GGAACGAGGGCATTCGAGTTTATAGCATGGCGAT | -0.834
52 | GATACAGGGTCACGGCCAGAGTACGCGTATTGAT | 0.362
53 | ATATGTAAGTTATCGGGTCATTCAGTTTGCGCAT | 1.8
54 | TCACCAAGGTGAGCTGAGGTCGTTGATCCAACTC | -0.69
55 | GCATATCGGTAATACAAGGTGAAAGTCCGATTGT | 0.208
56 | ACAGACAGGTGATGAAGGTCACTCAGGCTATCAT | 0.177
57 | ACAGACAGGTGCTGAAGGTAACTCAGGCTATCAT | 0.258
58 | CCTTACGGGTCAAGGTTCTAGCACGGGTGGTACG | -0.395
59 | ACTAGCAGGCAAAGTTTGGGTCACTCAAACAAAG | -0.0533
60 | GATACAGGGTCAGCTAGAGGCCAGGGTATGGAAA | -0.589

Row | Sequence | PBM binding z-score
61 | ACTAGCAGGCCAAGTTTGCGTCACTCAAACAAAG | -0.27
62 | GTACCAAGGTGAATAGGTAGTTGATGAGTAGGCG | 0.507
63 | ATCGAAAGGTCGACAAGGTGAGTATACACCGTTT | 1.65
64 | CAGCCTAGGTCAGGGGCAGTATAGGAGGAACGTT | -0.982
65 | CAAGACAGGTGAAAGGTAACTCAGTCTGGTACGC | 0.183
66 | CAAACTAGGTCACAGAGGTCAAAATCCGTGCGTA | 4.84
67 | TATACAGGGTCAAAGGCCAGGGTACGAATGTCGA | 1.6
68 | TCTTGGAGATCAGCAGGTTAAGAAAGCTGGCCAA | -0.467
69 | TGAATGCGGTTATAAGATCAGGGAACGTTGCAAA | 0.235
70 | CCAGACAGGTGAAAGGTATCTCAGTCTGGTACGC | -0.382
71 | CGTCAAAGTTCAACTAAGGCAACGTAAAGCACGC | -0.059
72 | GCTGCTAGGTGAGGTTGGTCAGCTAACGGGTACG | -0.843
73 | CAAACTAGGTCAAGAGGTCAAGGTCCGCTTCCCG | -0.359
74 | ATATGTAGGTTAAGGGACATTCAGGTTGGTTCGC | 1.87
75 | CCGACTGGGGCATAAGGTTACCGTAAGCCAGCCC | -1.39
76 | CGAACTAGGTCAAGGACAGTGACTCTCCGCACGC | 0.467
77 | ACTAGCAGGCCAAGTTTGGGTCAGTCAAACAAAG | -0.95
78 | CCTACTGGGCCATTCCGAGGTCATTGATCATATG | -0.485
79 | CCAGACAGGTGAAAGCTAACTCAGTCTGGTACGC | -0.546
80 | CGTCCAAGGTCAGAGGTCAGTGAAGAGATGACGG | -0.499
